From ChEMBL document CHEMBL3988442, “University of Dundee, Small-Polar-MMV Screening Library” (2021)
Values joined by “and” are separate entries in the source; they are usually repeats but may differ in a detail not shown here. Identical values can stand only once. Hit rate of the full screen: of about 34,000 compounds, about 290 (0.85%) showed an effect of 50% or more. The sample as a whole holds a higher share of strong results than the screen did.

System: Plasmodium falciparum
Assay: Plasmodium falciparum sporozoite viability assay
Type: functional, organism-based
Design: scale not given: in the data most compounds retested in dose-response had high values

SMILES	Percent Effect [%]	Percent Effect (10 mM as filed; unlikely as a test dose)
Cn1cnc2c1CCN(CCOc1ccc(C#N)cc1)C2	2.022	–
Cc1nccc(-c2cccc(-c3ccn(CC4CCNC4)n3)c2)n1 (configuration not stated)	–	-3.675% and -28.15% and -23.4%
Cc1ccc(CNC2CCCN(Cc3noc(C4CC4)n3)C2)s1 (configuration not stated)	14.12	–
O=C(CN1CCCC1c1noc(C2CC2)n1)NCCc1ccsc1 (configuration not stated)	13.6	–
COc1cccc(Nc2nc(C3CCNCC3)c3sc(C)c(C)n23)c1.Cl	–	77.36% and 36.71% and 52.33%
O=C(CCCc1ccccn1)N1CCCC(n2cccn2)C1 (configuration not stated)	0.2979	–
N#Cc1c(N)nc2c(c1C1CCOC1)CCc1cc(O)ccc1-2 (configuration not stated)	4.476	–
c1ccc(-c2nc(CN3CCOC(Cn4cccn4)C3)cs2)cc1 (configuration not stated)	–	-13.99% and -29.39%
COc1ccccc1CN(Cc1nc(CC(C)C)no1)C1CC1	-1.432	–
CN1CCC(CCc2ccnc(Nc3cnccn3)c2)CC1	-4.215	–
Fc1ccc(-c2noc([C@@H]3Cc4nc[nH]c4CN3)n2)cc1	–	27.52% and 35.27%
O[C@H]1CN(CCOc2ccc(F)cc2)CC[C@@]12CCCO2	–	66.45% and 84.39% and 80.81%
COCCS(=O)(=O)N(Cc1cscn1)c1ccccc1	1.643	–
Cc1nc(C)c(C(=O)OCCNc2ncccc2C#N)s1	25.07	–
CC(C)COCc1cncc2c1CCN(C(=O)c1cscn1)C2.O=C(O)C(F)(F)F	5.063	–
CN(Cc1ccccc1)C(=O)CCNc1ncccc1C#N	-0.1304	–
COc1ccncc1NC(=O)c1[nH]nc(C(C)C)c1Br	–	41.3% and 28.4%
CN1CCOC(CNC(=O)CCCOc2cccc(F)c2)C1 (configuration not stated)	–	7.848% and 7.883% and 5.332%
Cc1nn(C)c(C)c1-c1cnc(C2CCCN(C)C2)cn1 (configuration not stated)	–	-21.75% and -20.87% and 0.3933%
CCCc1ncc(CNC2(c3ccc(Cl)cc3)CCC2)cn1	9.707	–
CN(C)CCNc1ccc(-c2nc(-c3ccccc3F)no2)cn1	–	80.1% and 68.27%
CN1CCN(c2cc(CNC(=O)c3ccsc3)ccn2)CC1	4.114	–
Cn1cc(-c2nc(CN3CCc4c(ncn4C)C3)cs2)cn1	–	16.12% and 15.46% and 16.04%

SMILES	Percent Effect [%]	Percent Effect (10 mM as filed; unlikely as a test dose)
Cc1ncsc1C(=O)NCc1ccnc(OCC(F)(F)F)c1	6.389	–
COC(=O)CSCc1noc(-c2ccc(C)cc2)n1	–	97.51% and 95.63%
O=C(Cn1cnc2cc3c(cc21)OCCCO3)NCCc1ccccc1	–	3.571% and -13.25% and -3.678%
Cc1ccc(C2CN(Cc3cccc4[nH]ccc34)CCO2)nc1 (configuration not stated)	9.691	–
COc1ccnc(N2CCN(CC(=O)N3CCOC(C)C3)CC2)n1 (configuration not stated)	-0.9874	–
Cc1cnn(CC2CCCN2C(=O)Cc2c(C)noc2Cl)c1 (configuration not stated)	8.684	–
Cl.Fc1ccccc1OCCc1cc(C2CNCCO2)n[nH]1 (configuration not stated)	-0.03121	–
O=C(NC1=NCCCN1c1ccc(Cl)cc1)c1cccc(Cl)c1	–	-9.725% and -15.1% and -5.453%
COC(=O)[C@@H]1CN(C(=O)c2cscn2)C[C@H]1c1ccc(OC)cc1	5.827	–
CC(C)c1nc2c(n1C)CCN(Cc1nc(-c3cccs3)no1)C2	–	44.7% and 61.16% and 58.76%
Cc1cnn(CC2CN(Cc3nc4ccccc4s3)CCO2)c1 (configuration not stated)	–	55.85% and 70.99% and 46.92%
COCCNC(=O)C1(CCCc2cccnc2)CCCN1C (configuration not stated)	16.89	–
CS(=O)(=O)CCSc1nnc(Cc2ccccc2F)o1	-5.789	–
Cc1nccn1CC1CCCN1S(=O)(=O)Cc1ccc(F)cc1 (configuration not stated)	5.478	–
CCOCC1c2c(cnn2C)CCN1C(=O)c1cc(C)on1.O=C(O)C(F)(F)F (configuration not stated)	15.94	–
CN(C)C(=O)c1sc2ncccc2c1C1CNCCO1.Cl (configuration not stated)	-1.679	–
COc1cc(NC(=O)c2ccc(F)cc2Cl)c(C(=O)N(C)C)cc1OC	-12.25	–
CCN(CC)Cc1ccc(C(=O)N2CCCC2Cn2cccn2)o1 (configuration not stated)	-5.987	–
CCOC(=O)[C@@H]1[C@@H](O)C(=O)N(C)C12CCN(C(=O)c1ccco1)CC2	7.177	–
CN(C)CCN(C)c1cc(N2CCN(c3ccccn3)CC2)ncn1	-8.534	–
COCc1noc(-c2ccc(N3CCC[C@H]3CO)nc2)n1	–	100.4% and 89.16% and 80.89%
CCc1ccc(C(=O)Nc2cccc(CN3CCCC3C(N)=O)c2)cc1 (configuration not stated)	-39.95	–
Cc1cc(NC(=O)CNC2CCc3nc(C(C)C)nn3C2)no1 (configuration not stated)	3.617	–

SMILES	Percent Effect [%]	Percent Effect (10 mM as filed; unlikely as a test dose)
CCN1CC[C@@]2(C(=O)N3CCOCC3)CCN(C(=O)C(C)C)CC[C@@H]12.O=C(O)C(F)(F)F	20.75	–
CNc1nc(N2C[C@H](NC(=O)CCOC)[C@@H](C3CC3)C2)nc2c1CCC2	–	-17.73% and -19.53%
CC(=O)N1N=C(c2ccccc2)OC1C(=O)NCCc1ccc(C)cc1 (configuration not stated)	-14.76	–
CNS(=O)(=O)Cc1cccc(CNC(=O)Nc2cn[nH]c2)c1	3.105	–
c1cnc(-c2nc(CN3CCC(c4ccn[nH]4)CC3)cs2)nc1	5.764	–
Cc1nc(C)n(CC2CCCN(CCOc3ccc(C#N)cc3)C2)n1 (configuration not stated)	-0.23	–
N#Cc1cc(NC(=O)c2ccccc2)ccc1N1CCC(O)CC1	-10.71	–
CC(NC(=O)NCCn1ccnc1)c1ccc2c(c1)OCCO2 (configuration not stated)	-2.596	–
CCOc1ncccc1NC(=O)Nc1c(C)nn(C(C)C)c1C	2.999	–
CCc1nc(CC(=O)N2CCCCC2Cn2cccn2)cs1 (configuration not stated)	3.352	–
CC1COCCN1C(=O)COc1ccc(Oc2ccccn2)cc1 (configuration not stated)	–	62.7% and 63.29% and 47.53%
COc1cc(F)c(NCc2nc3ccccc3n2C)cc1OC	–	61.41% and 85.71% and 92.05%
Cn1ccnc1C(=O)N1CCC2(CCN2Cc2ccc(F)cc2)C1.O=C(O)C(F)(F)F (configuration not stated)	-1.35	–
O=C(CO)N1CCC(CCc2ccnc(Nc3cnccn3)c2)CC1	-3.121	–
Cc1cccc(CN2C[C@@H]3CN(C(=O)C4CC=CC4)C[C@@H]3C2=O)n1	-3.24	–
c1cc(-c2nc(CN3CCc4c(ncn4C4CC4)C3)cs2)cs1	–	57.35% and 45.82% and 61.3%
Cc1c(F)cc(C(=O)O)cc1S(=O)(=O)Nc1ccc2c(c1)OCCO2	–	59.81% and 58.05% and 66.51%
c1csc(-c2noc(CN3CCc4cncnc4C3)n2)c1	–	24.87% and 17.34% and 36.23%
c1ccc(Oc2ccc(CNCC3CNc4ccnn4C3)cn2)cc1 (configuration not stated)	-2.407	–
Cc1ncncc1C(=O)N1CCOC(C)(C(=O)NC2CCCC2)C1 (configuration not stated)	12.89	–
Cn1cc(C(=O)N2C[C@@H]3CN(S(C)(=O)=O)CCO[C@@H]3C2)cn1	-2.6	–
Cc1nc(C2CN(C)CCO2)cc(N2CCSCC2)n1 (configuration not stated)	-0.8223	–
CC(=O)N1CCOC(c2c(C(=O)NCCN(C)C)sc3ccccc23)C1 (configuration not stated)	3.684	–

SMILES	Percent Effect [%]	Percent Effect (10 mM as filed; unlikely as a test dose)
Cc1noc(C)c1CCC(=O)NCC1(O)CCN(c2ccccn2)C1 (configuration not stated)	8.46	–
CCC(=O)N1CCCC(C(=O)c2cnn(-c3ccc(F)cc3)c2N)C1 (configuration not stated)	–	46.01% and 80.8% and 57.02%
Cc1[nH]/c(=N\C(=O)c2csc(NC3CC3)n2)sc1C	–	50.71% and 20.82% and 44.18%
CCc1ncc(CN(C)C2CCN(C(C)C)CC2)cn1.O=C(O)CC(O)(CC(=O)O)C(=O)O	7.243	–
Cc1ccc(N2CCCC(NCC3=Cc4ccccc4OC3)C2)nn1 (configuration not stated)	9.337	–
COC(=O)c1cccn1C1CCN(Cc2nc3ccccc3o2)CC1	-2.498	–
Clc1ccc(OCCCN2CCN(c3cnccn3)CC2)cc1	-11.56	–
CCOc1ccc(N2CCCN=C2NC(=O)c2cccc(Cl)c2)cc1	-13.96	–
Cc1nc(-c2nc(C(=O)NC3CC3)c3ccccn23)cn1C(C)C	–	58.89% and 55% and 41.86%
CC(C)c1nccn1-c1cncc(C2CCCN(C3CCCC3)C2)n1 (configuration not stated)	-6.527	–
O=C(Nc1cccc(Cl)c1)c1nn(C2CCS(=O)(=O)C2)c2c1CCCC2 (configuration not stated)	–	70.24% and 80.75% and 81.2%
CCC(=O)NC1CCCN(C(=O)Nc2cccc(COC(C)C)c2)C1 (configuration not stated)	3.429	–
Cc1cccc(C(=O)N2CCN(C(=O)Cc3ccccn3)CC2)c1C	–	0.7402% and -14.31% and -17.8%
CCn1ncc2c1C(COC)CN(Cc1ccc(F)cc1)C2.O=C(O)C(F)(F)F.O=C(O)C(F)(F)F (configuration not stated)	5.175	–
CC(Cc1ccsc1)NC(=O)c1cc(N2CCNC2=O)ccc1F (configuration not stated)	–	74.24% and 61.84%
Cc1noc(CN(CCc2cccs2)Cc2cccc(C#N)c2)n1	–	-26.23% and -21.92%
CCc1n[nH]c(C2CN(Cc3nnc(C4CC4)o3)CCO2)n1 (configuration not stated)	4.502	–
c1ccc(-c2noc([C@@H]3Cc4nc[nH]c4CN3)n2)cc1	–	8.153% and 22.58%
CN(C)c1cc(C(=O)N2CCN(c3cc(C#N)ccn3)CC2)ccn1	0.09769	–
O=C(Cc1ccc(F)cc1)NCCNc1cc(N2CCCC2)cnn1	–	2.363% and 4.651%
CC(C)c1nnc(NC(=O)NC2CCN(Cc3ccccc3)C2)s1 (configuration not stated)	14.49	–
Cc1cnn(CC2CCCN2CC(=O)Nc2nc(C)cs2)c1 (configuration not stated)	7.289	–
C[C@H](NS(C)(=O)=O)C(=O)NCc1cc(-c2ccco2)n(CC(F)(F)F)n1	3.472	–
